Here are results for 5 compounds from PubChem BioAssay.

The source made the active and inactive calls.

In assay [1] the target is Albumin (Bos taurus) (UniProt P02769). Nature of the assay: bovine serum albumin binders on microarray, profiling panel, artefact control for SMM control protein annotation, biochemical, small-molecule microarray, Alexa647 label, 635/667 nm fluorescence (AID 1118).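 Further: score merges 667 nm emission intensity and signal-to-noise per printed compound spot.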 Particulars: BSA-A647 binding, fluorescence 635 nm, higher = more signal.
Assay [2] is described as follows: small-molecule microarray binders of probe aXIP, primary screen, biochemical, NeuroSMM set, 635/667 nm fluorescence (AID 1119).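 Further: probe is the protein aXip251-270 applied at 1 µg/mL to compound-printed slides; binding of probe to printed compounds measured as 667 nm fluorescence plus signal to noise.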 Particulars: higher = more signal, called active from +8 up or from −8 down.
The nature of assay [3]: small-molecule binders of probe aNOTCH3, primary screen, biochemical, small-molecule microarray, 635/667 nm fluorescence (AID 1120).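 Further: probe is a biotin-tagged antibody raised against NOTCH3 rather than NOTCH3 protein; score merges spot fluorescence near 667 nm with spot signal to noise.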 Particulars: higher = more signal.
A short description of assay [4]: small-molecule binders of probe aNOTCH2, primary screen, biochemical, small-molecule microarray, 635/667 nm fluorescence (AID 1121).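 Further: score merges feature fluorescence read at 667 nm with its signal to noise.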 Conditions: higher = more signal.
In assay [5] the target is Carbonic anhydrase 2 (Homo sapiens) (UniProt P00918). Nature of the assay: CAII small-molecule binders, profiling panel, biochemical, small-molecule microarray, Alexa647-labelled CAII (AID 1122). Particulars: CAII-A647 binding fluorescence, higher = more signal.
Assay [6] can be described thus: COS7 lysate on small-molecule microarray, probe aHis, 635 nm (AID 1123).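 Further: z-score combines 667nm fluorescence intensity with signal-to-noise per printed compound spot.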 Particulars: COS7 cell lysate, fluorescence, higher = more signal.
Assay [7] can be described thus: compound binding in COS7 lysate, probe aLAP1, primary screen, cell lysate, small-molecule microarray (AID 1124).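 Further: lysate comes from COS7 cells expressing LAP1 and is applied at 0.3 µg/mL; score merges spot fluorescence near 667 nm with signal-to-noise over triplicate slides.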 Conditions: probe aLAP1, fluorescence, higher = more signal.
The subject of assay [8] is Sam68 (KHDRBS1). Nature of the assay: Sam68 small-molecule binders, primary screen, biochemical, small-molecule microarray, 635 nm fluorescence (AID 1125).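 Further: score merges 667 nm channel intensity with signal to noise over triplicate slides.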 Conditions: small-molecule microarray binding, higher = more signal.
The subject of assay [9] is Chordin-like protein 2 (CHRDL2). As to the kind of experiment: CHRDL2 small-molecule binders, primary screen, biochemical, small-molecule microarray, 635 nm fluorescence (AID 1126).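 Further: printed compound slides probed with Chrdl2 protein at 4 µg/mL for 1 h at 4 C; score merges 667 nm emission intensity with signal to noise over three replicate slides.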 Conditions: small-molecule microarray binding, fluorescence 635 nm; higher = more signal.
In assay [10] the target is Concanavalin-A (Canavalia ensiformis) (UniProt P02866). Nature of the assay: ConA small-molecule binders, primary screen, artefact control for SMM control protein annotation, biochemical, small-molecule microarray, Alexa647 label, 635 nm (AID 1127).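 Further: z combines 667 nm emission intensity with signal-to-noise across three replicate slides.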 Particulars: ConA-A647 binding fluorescence, higher = more signal.
Assay [11] in a line: anti-His antibody binders, primary screen, artefact control for SMM control protein annotation, biochemical, small-molecule microarray, 635 nm fluorescence (AID 1128).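 Further: score merges feature fluorescence with signal-to-noise for each printed compound spot.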 Conditions: anti-His Alexa647 antibody binding, higher = more signal.
Assay [12] deals with Human papillomavirus type 1a E7 protein (residues 1-88). As to the kind of experiment: HPV1a E7 small-molecule binders, primary screen, biochemical, small-molecule microarray, residues 1-88, 635 nm (AID 1129). Particulars: small-molecule microarray binding, fluorescence 635 nm; higher = more signal.
The target of assay [13] is Focal adhesion kinase 1 (Homo sapiens) (UniProt Q05397). Nature of the assay: small-molecule microarray binders of FAK, primary screen, biochemical, 635/667 nm fluorescence, BSA, DTT (AID 1130).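 Further: composite of spot emission at 667 nm and signal to noise over triplicate slides.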 Conditions: PTK2 binding, 635 nm fluorescence, higher = more signal.
The test system of assay [14] is Fibrinogen (Alexa647-labelled). Nature of the assay: fibrinogen binders on compound microarrays, profiling panel, artefact control for SMM control-protein annotation, biochemical, small-molecule microarray, 635/667 nm fluorescence (AID 1131).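 Further: z-score merges 667 nm fluorescence with per-spot signal-to-noise over triplicate slides.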 Particulars: fibrinogen-A647 binding fluorescence, higher = more signal.
Assay [15] concerns the target Follistatin (Homo sapiens) (UniProt P19883). As to the kind of experiment: follistatin binders on small-molecule microarrays, primary screen, biochemical, small-molecule microarray, 635/667 nm fluorescence (AID 1132). Conditions: FST binding, 635 nm fluorescence, higher = more signal.
Assay [16] deals with Fibroblast growth factor 2 (Homo sapiens) (UniProt P09038). As to the kind of experiment: FGF2 binders on small-molecule microarrays, primary screen, biochemical, small-molecule microarray, 635/667 nm fluorescence (AID 1133). Particulars: small-molecule microarray binding, FGF2, fluorescence 635/667; higher = more signal.
The nature of assay [17]: mitochondrial membrane potential change in A549 cells, profiling panel, cell-based, JC-1 fluorescence, basal, 24 h, 100 nL (AID 1138).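 Further: A549 lung adenocarcinoma cells under basal conditions with no added stimulus; test concentration not given here.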 Particulars: higher = more signal.
The test system of assay [18] is Lefty1. Nature of the assay: Lefty1 binders on small-molecule microarrays, primary screen, biochemical, small-molecule microarray, 635/667 nm fluorescence (AID 1139). Particulars: small-molecule microarray binding, fluorescence 635/667; higher = more signal.
In assay [19] the test system is wheat germ agglutinin (Triticum aestivum), Alexa647-labelled. As to the kind of experiment: wheat germ agglutinin binders on compound microarrays, profiling panel, artefact control for SMM control-protein annotation, biochemical, small-molecule microarray, 635/667 nm fluorescence (AID 1140).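 Further: score merges 667 nm feature emission with signal to noise over triplicate slides.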 Particulars: WGA-A647 binding, 635 nm fluorescence, higher = more signal.
In assay [20] the target is Luciferin 4-monooxygenase (Photinus pyralis) (UniProt P08659). As to the kind of experiment: firefly luciferase enzyme inhibitors, primary screen, biochemical, luminescence, purified enzyme, 2006 set (AID 1141).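 Further: cell-free assay with purified firefly luciferase at 100 ng per well in PBS; test concentration not given here.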 Conditions: SteadyGlo luminescence, 30 min, higher = more signal, called active from +8 up or from −8 down.
Chain of Luciferin 4-monooxygenase (Photinus pyralis) (P08659 whole entry, looked up): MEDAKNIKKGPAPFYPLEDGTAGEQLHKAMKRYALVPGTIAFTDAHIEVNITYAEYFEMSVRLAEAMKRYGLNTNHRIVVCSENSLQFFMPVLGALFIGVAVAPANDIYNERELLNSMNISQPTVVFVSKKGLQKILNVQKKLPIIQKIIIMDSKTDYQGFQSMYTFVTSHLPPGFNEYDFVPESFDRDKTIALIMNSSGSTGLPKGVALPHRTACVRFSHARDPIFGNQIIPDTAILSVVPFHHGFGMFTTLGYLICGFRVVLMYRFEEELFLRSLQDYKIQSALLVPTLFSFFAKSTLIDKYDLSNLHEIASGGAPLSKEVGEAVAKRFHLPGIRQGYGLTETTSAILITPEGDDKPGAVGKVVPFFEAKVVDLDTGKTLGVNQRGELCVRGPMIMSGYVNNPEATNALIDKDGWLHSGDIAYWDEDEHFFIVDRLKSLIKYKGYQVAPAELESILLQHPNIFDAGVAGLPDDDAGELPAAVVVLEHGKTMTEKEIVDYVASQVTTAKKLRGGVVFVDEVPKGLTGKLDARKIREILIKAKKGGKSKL

Chain of Albumin (Bos taurus) (P02769 whole entry, looked up): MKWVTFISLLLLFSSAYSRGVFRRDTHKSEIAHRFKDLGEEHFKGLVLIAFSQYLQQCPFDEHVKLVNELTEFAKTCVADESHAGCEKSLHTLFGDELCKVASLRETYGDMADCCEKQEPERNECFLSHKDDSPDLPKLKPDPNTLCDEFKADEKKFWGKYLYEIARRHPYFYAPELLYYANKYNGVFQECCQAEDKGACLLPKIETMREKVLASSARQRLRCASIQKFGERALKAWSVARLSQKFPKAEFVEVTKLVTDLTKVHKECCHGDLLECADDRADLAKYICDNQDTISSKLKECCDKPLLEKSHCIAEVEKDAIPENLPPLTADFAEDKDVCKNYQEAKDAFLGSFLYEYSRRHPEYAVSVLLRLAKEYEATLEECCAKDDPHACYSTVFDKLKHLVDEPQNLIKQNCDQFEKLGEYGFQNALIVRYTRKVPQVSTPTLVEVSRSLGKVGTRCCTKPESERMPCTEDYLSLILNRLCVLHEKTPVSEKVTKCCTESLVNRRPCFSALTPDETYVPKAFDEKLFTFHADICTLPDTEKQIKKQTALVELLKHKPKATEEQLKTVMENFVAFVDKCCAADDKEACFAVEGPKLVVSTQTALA
Chain of Fibroblast growth factor 2 (Homo sapiens) (P09038 whole entry, looked up): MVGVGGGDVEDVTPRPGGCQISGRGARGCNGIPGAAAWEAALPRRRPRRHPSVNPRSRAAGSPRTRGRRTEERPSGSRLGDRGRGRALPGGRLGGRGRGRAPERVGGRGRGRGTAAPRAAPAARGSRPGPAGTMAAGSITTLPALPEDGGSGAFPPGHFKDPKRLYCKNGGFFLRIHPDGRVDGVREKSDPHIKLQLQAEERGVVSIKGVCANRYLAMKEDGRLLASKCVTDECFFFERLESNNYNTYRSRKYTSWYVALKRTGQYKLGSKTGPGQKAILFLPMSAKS
Chain of Follistatin (Homo sapiens) (P19883 whole entry, looked up): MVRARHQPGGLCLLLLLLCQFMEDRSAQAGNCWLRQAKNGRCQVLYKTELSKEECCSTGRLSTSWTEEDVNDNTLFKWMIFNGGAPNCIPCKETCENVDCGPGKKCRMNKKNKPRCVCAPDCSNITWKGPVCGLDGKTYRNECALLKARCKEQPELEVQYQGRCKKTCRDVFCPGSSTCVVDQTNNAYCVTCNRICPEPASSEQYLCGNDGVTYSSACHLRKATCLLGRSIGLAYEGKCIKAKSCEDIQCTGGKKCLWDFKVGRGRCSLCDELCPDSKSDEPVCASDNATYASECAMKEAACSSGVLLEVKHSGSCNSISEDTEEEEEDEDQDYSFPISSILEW
Chain of Concanavalin-A (Canavalia ensiformis) (P02866 whole entry, looked up): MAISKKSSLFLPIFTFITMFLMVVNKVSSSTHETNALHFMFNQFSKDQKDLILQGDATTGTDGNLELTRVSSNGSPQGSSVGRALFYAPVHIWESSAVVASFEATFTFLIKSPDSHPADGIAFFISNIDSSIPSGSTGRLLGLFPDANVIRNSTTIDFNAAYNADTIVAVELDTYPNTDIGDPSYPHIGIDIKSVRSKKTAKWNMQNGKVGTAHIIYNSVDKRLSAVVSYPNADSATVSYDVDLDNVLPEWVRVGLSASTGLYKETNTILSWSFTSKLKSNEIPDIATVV
Chain of Focal adhesion kinase 1 (Homo sapiens) (Q05397 whole entry, looked up): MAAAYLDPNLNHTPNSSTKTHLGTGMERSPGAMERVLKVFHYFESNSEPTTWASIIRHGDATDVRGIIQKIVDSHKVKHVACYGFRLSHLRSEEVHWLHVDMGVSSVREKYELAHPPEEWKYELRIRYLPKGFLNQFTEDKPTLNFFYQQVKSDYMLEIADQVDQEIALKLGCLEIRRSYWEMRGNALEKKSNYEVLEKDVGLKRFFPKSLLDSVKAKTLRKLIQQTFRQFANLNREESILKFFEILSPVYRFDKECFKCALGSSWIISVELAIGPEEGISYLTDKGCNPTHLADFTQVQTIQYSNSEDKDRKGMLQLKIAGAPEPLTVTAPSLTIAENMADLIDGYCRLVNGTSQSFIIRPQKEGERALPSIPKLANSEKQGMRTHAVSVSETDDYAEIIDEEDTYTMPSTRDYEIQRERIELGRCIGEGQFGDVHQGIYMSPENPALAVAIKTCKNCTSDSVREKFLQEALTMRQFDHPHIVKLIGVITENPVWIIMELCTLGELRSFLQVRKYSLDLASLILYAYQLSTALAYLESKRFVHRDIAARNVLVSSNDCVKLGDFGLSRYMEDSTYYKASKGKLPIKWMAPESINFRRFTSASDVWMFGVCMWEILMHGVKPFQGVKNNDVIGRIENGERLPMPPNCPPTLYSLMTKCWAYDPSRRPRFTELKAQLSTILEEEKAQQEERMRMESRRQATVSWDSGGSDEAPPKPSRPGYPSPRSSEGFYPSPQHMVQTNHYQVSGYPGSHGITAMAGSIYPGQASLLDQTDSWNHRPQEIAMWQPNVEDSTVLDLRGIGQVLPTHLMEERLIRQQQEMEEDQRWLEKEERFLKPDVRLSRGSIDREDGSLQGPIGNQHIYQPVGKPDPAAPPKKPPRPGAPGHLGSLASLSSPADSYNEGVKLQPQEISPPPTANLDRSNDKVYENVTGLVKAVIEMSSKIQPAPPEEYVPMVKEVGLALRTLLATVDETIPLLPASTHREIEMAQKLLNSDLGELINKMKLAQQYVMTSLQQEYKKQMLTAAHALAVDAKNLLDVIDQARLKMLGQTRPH

Regarding `C=CCC(OC(C)=O)[C@@H]1[C@@H](N(Cc2cc3ccccc3o2)C(=O)c2ccc(C)cc2)c2cc(OCCCO)ccc2N1C(=O)c1ccc2ccccc2c1` (stereo not given in full), the composite z-score in [1] is 0.767; in assay [3], 0.0259; in assay [4], -0.101; in assay [5] it was 0.0486; in assay [6] it was 0.605; in assay [7] it was -0.069. In addition, the composite z-score in [8] is -0.0437; in assay [9] it was 0.157; in [10] it was -0.309; in assay [11], 0.192; in [12], -0.409; in assay [13], 0.281. In addition, the composite z-score is 0.257 in assay [14]; 0.503 in assay [15]; 0.286 in assay [16]; 0.217 in assay [18]; 0.32 in assay [19]. Further, the composite Z-score in assay [2] was 0.698 (inactive). The z-score is 1.24 in [17] and -1.76 (inactive) in assay [20].
On to `COc1ccc(CCNC(=O)[C@@]2(Sc3ccc(C)cc3)CC(=O)N(Cc3ccccc3Cl)[C@@H]2c2ccc(CO)cc2I)cc1`, for which the composite z-score in assay [1] is 0.331; in [3], -0.177; in assay [4], -0.0814; in assay [5] it was 0.76; in [6] it was 1.71; in [7] it was 1.18. Also, the composite z-score in assay [8] is 0.361; in [9] it was 0.0024; in assay [10], -0.233; in [11], 2.25; in [12] it was 0.349; in [13] it was -0.0568. The composite z-score in [14] is 0.35; in assay [15], 1.03; in assay [16], 0.664; in [18] it was -0.954; in [19], 0.593. Besides, the composite Z-score in [2] was -0.0194 (inactive). The z-score was 2.03 in assay [17] and 0.674 (inactive) in [20].
As for `C=CCC(OC(C)=O)[C@@H]1[C@@H](N(Cc2cccc3ccccc23)C(=O)c2ccc(C)cc2)c2cc(OCCCO)ccc2N1C(=O)Cc1ccc(OC)cc1` (stereo not given in full), the composite z-score in [1] is 0.15; in [3], 0.114; in [4], -0.127; in assay [5] it was 0.112; in assay [6] it was 0.223; in [7], -0.0098. The composite z-score in assay [8] was 0.175; in assay [9], 0.352; in assay [10] it was 0.0517; in assay [11], 0.0508; in [12], -0.0914; in assay [13], 0.183. In addition, the composite z-score in assay [14] was 0.342; in [15] it was 0.695; in [16], -0.148; in assay [18], 0.203; in [19], 0.275. Further, the composite Z-score in assay [2] is -0.858 (inactive). Besides, the values for the z-score in assay [17] and in [20] were 1.3 and 0.0544 (inactive), respectively.
With `O=c1cccc(C=Cc2ccccc2)o1`, the composite z-score is -0.828 in [1]; -0.178 in assay [3]; -0.126 in assay [4]; -0.228 in assay [5]; -0.386 in [6]; 0.224 in [7]. Further, the composite z-score in [8] is -0.0848; in assay [9], -1.58; in assay [10] it was -0.514; in assay [11], -0.23; in assay [12] it was -0.191; in assay [13], -0.599. For the same compound, the composite z-score in [14] was -0.58; in assay [15] it was -0.723; in assay [16] it was -1.63; in assay [18], -0.282; in assay [19] it was -0.531. The composite Z-score in assay [2] was 0.0786 (inactive). In addition, the z-score is 0.302 in [17] and 1.35 (inactive) in [20].
For `CC(C)C(O)C1C=CC2C(=O)N(c3ccccc3)C(=O)C2N1Nc1ccc(C#N)cc1` (stereo not given), the composite z-score in assay [1] was 1.03; in assay [3] it was 0.276; in assay [4] it was 0.0883; in assay [5], 0.842; in assay [6], 2.73; in assay [7], 0.997. Moreover, the composite z-score in [8] is 1.26; in assay [9], -0.387; in [10] it was 1.19; in assay [11], 1.68; in assay [12], 1.14; in assay [13], 0.0162. The composite z-score in [14] is 1.01; in assay [15], 0.97; in assay [16], 0.598; in [18], -0.265; in assay [19], 1.12. Moreover, in assay [2], the composite Z-score is 2.09 (inactive). The z-score is 0.192 in [17] and -0.555 (inactive) in assay [20].
